Assay outcomes from PubChem BioAssay.
Sampled rows, rich in hits. Any-hit rate of the full collection: about 3.7%.
GPR7 antagonist: GPR7 receptor antagonists, primary screen, cell-based, fluorescence, single concentration | Neuropeptides B/W receptor type 1 (Homo sapiens), P48145 | GPR7-expressing cells, fluorescence antagonist assay | inhibition, % at 4.4 µM | 1.1% of 290,000 active; in the data active = inhibition above about 16%, passing the limit was not always enough;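 also: cells stimulated with the agonist NPW; 0% = agonist with vehicle and 100% = vehicle without agonist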
Target sequence (P48145 whole entry, looked up): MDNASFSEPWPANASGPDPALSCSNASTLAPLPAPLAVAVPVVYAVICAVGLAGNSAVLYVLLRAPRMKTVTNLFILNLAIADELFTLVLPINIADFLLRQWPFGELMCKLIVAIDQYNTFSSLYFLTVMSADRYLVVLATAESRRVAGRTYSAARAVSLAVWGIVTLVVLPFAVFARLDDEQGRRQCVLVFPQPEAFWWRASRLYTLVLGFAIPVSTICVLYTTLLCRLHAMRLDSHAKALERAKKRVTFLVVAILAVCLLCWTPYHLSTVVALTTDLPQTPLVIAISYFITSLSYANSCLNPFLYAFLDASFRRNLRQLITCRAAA
Kir21 inh: inhibitors of mouse Kir2.1 inward-rectifier potassium channel | HEK293-Kir2.1, FluxOR thallium flux fluorescence; stronger effect = lower value | B-score at 10 µM | 0.85% of 310,000 active | AID 1672, 2009;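 active = fluorescence ratio B-score at or below minus 3 SD of library scores, with starting-brightness B-score within 2 SD, cut at about -4.2 in these data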;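 also: channel flux triggered by added potassium and thallium sulfate stimulus; B-score of peak minus minimum fluorescence over baseline after thallium stimulus; more negative B-score means stronger Kir2.1 block with less thallium influx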
ANO1 activ: TMEM16A chloride channel activators or potentiators, primary screen, cell-based, HTS; 0.3% of 340,000 active; AID 623877, 2012; HEK293 TMEM16A/YFP-H148Q/I152L, iodide quench fluorescence; stronger effect = lower value; B-score at 10 µM; Anoctamin-1 (Mus musculus), Q8BHY3;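 active = fluorescence-ratio B-score plate-corrected deviation score at least 3 library SD below zero, with starting fluorescence score within 5 deviations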;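 also: channel opened by trigger with iodide after compound preincubation; score built on the fluorescence ratio of max minus min over baseline; more negative score means more quench and so TMEM16A activation or potentiation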
CHT inh: inhibitors of human choline transporter CHT; High affinity choline transporter 1 (Homo sapiens), Q9GZV3; CHT-expressing cells, membrane potential dye, choline response; stronger effect = lower value; B-score at 10 µM; 0.86% of 310,000 active; AID 488975, 2010;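 active = B-score over 3 SD under the library average, and starting fluorescence ratio not unusually high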;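 also: choline stimulus applied at its EC90 after an EC20 pre-addition; B-score computed on integrated fluorescence ratio after choline addition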
TMEM16A inh: TMEM16A chloride channel inhibitors, primary screen, cell-based, HTS. 1.2% of 310,000 active. AID 588511, 2011. normalized B-score (activity score, 25-100; higher = stronger inhibition) at 10 µM. HEK293 TMEM16A/YFP iodide influx fluorescence, ionomycin. Anoctamin-1 (Mus musculus), Q8BHY3;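 active = ratio plate-corrected score three or more library SD toward inhibition, starting fluorescence score within five deviations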;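 also: score derived from kinetic fluorescence span divided by baseline fluorescence per well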
CHT allo act: CHT positive allosteric modulators, primary screen, cell-based, membrane potential dye, choline EC20. High affinity choline transporter 1 (Homo sapiens), Q9GZV3. 0.49% of 310,000 active. AID 488977, 2010. CHT-expressing cells; stronger effect = higher value; LV-AA mutant CHT in HEK293 cells. B-score at 10 µM;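 active = initial fluorescence not abnormally high and integrated response B-score, plate-corrected, over 3 SD above library mean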
GPR7 antag cf: GPR7 receptor antagonists, confirmation, cell-based, fluorescence, single concentration; shares compounds with GPR7 antagonist; GPR7-expressing cells, calcium fluorescence antagonist mode; inhibition, % at 4.4 µM; 52% of 2,400 active; in the data active = inhibition above about 24%;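 also: stimulated with the GPR7 agonist NPW; 0% = agonist plus vehicle and 100% = vehicle alone without agonist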
MCHR1 antagonist: MCHR1 antagonists in cells, counter-screen for GPR7 antagonist project, cell-based, fluorescence, human; shares compounds with GPR7 antagonist; MCHR1-expressing cells, fluorescence antagonist assay; inhibition, % at 4.4 µM; 62% of 2,400 active; AID 2148, 2009; in the data active = inhibition above about 22%;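 also: 0% = vehicle with agonist and 100% = vehicle without agonist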
* = called active by the depositor; i = inactive; / = no result shown.

SMILES	GPR7 antagonist	Kir21 inh	ANO1 activ	CHT inh	TMEM16A inh	CHT allo act	GPR7 antag cf	MCHR1 antagonist
COc1ccccc1CNCC(O)(c1ccc(Cl)cc1)c1ccc(Cl)cc1	28*	-3.2	i	i	i	i	47*	33*
COc1cccc(CNc2ccc3[nH]c(=O)[nH]c3c2)c1OCc1ccc(F)cc1	-4	-4.2	i	i	i	i	/	/
OCCNCc1ccc(OCc2ccc(Cl)cc2Cl)cc1	31*	-7.5*	i	i	i	i	40*	43*
CC1(C)Cc2ccccc2C(COc2ccccc2)=N1	26*	-0.55	i	i	i	i	-1	0
Cc1cc(-c2ccccc2)c2c(=O)n(-c3ccccc3)[nH]c2n1	-5	1.4	i	i	i	i	/	/
COc1ccc(C(CNC(=O)COc2ccc(Cl)c(C)c2)N2CCCCC2)cc1 (stereo not given)	28*	-1.7	i	i	i	i	30*	19
Cc1c(C(=O)O)c(=O)n(-c2ccccc2)n1-c1ccccc1	-2	0.81	i	i	i	i	/	/
Cc1ccc(Oc2ccccc2NC(=O)CN2C(=O)NC3(CCCC3)C2=O)cc1	29*	0.04	i	i	i	i	-11	1
CC(=O)c1ccc(N2CCN(C(=O)c3ccc(-c4ccccc4)cc3)CC2)cc1	13	0.5	i	i	i	i	/	/
Oc1ccc(Nc2nnc(-c3ccc(O)cc3)c3ccccc23)cc1	39*	0.03	i	i	i	i	54*	62*
CCN1CCN(Cc2ccc(NC(=O)Nc3ccccc3)cc2)CC1	-2	-0.43	i	i	i	i	/	/
CC(C)=NOCC(=O)Nn1c(COc2c(C)cccc2C)nc2ccccc2c1=O	26*	0.38	i	i	i	i	-16	-3
CN(C(=O)CSc1nnc(-c2ccncc2)n1Cc1ccccc1)C1CCS(=O)(=O)C1 (stereo not given)	-3	-0.05	i	i	i	i	/	/
CN=c1scc(-c2ccc(F)cc2)n1/N=C/c1ccc(O)c(O)c1	23*	/	i	/	/	/	33*	13
CN1CCC(N(C)CC(=O)Nc2cccc(Oc3ccccc3)c2)CC1	27*	-0.4	i	i	i	i	3	7
O=C(Nc1nnc(C2CC2)s1)C1COc2ccccc2O1 (stereo not given)	3	0.99	i	i	i	i	/	/
O=C(CCN1CCN(c2ccc([N+](=O)[O-])cc2)CC1)c1ccc(Cl)cc1	41*	0.96	i	i	i	i	52*	65*
COc1ccccc1/C=C(/C#N)C(=O)O	17	3.6	i	i	i	i	-24	16
O=C(CCn1nc(-c2ccc(Cl)cc2)c2ccccc2c1=O)Nc1cccnc1	21*	-0.68	i	i	i	i	16	15
Cc1cc2nc3c(=O)[nH]c(=O)[nH]c3nc2c([N+](=O)[O-])c1N	25*	/	i	/	/	/	13	4
CCCC1(c2ccccc2)NC(=O)N(CC(=O)c2[nH]c(C)c(C(=O)OCC)c2C)C1=O (stereo not given)	22*	-1.3	i	-9.8*	i	i	27*	45*
